In PubChem BioAssay (NCATS):
Inconclusive results are not listed. Entries that show only a call come without a potency. Calls of active or inactive are those of the source. Unless noted, calls come from the whole dose curve; as a rule, active = well fitted curve in the direction sought with a large enough effect; inconclusive = small, poorly fitted or top-dose-only effect, or another doubt; inactive = no such curve, though single readings can be large; an effect the other way counts as inactive or inconclusive.

Tests used:
[1] = qHTS for differential inhibitors of proliferation of Plasmodium falciparum line D10 (AID 1877);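 note: parasites grown with compound for 72 h before DNA staining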; note: potency is the fitted concentration of half-maximal effect
[2] = qHTS for differential inhibitors of proliferation of Plasmodium falciparum line Dd2 (AID 1882); settings: Potency: Plasmodium falciparum Dd2 proliferation inhibition; note: nearly all actives have a fitted effect of over 65% in size; note: potency is the fitted concentration of half-maximal effect
How it was run: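 SYBR Green I DNA fluorescence read-out, ex 485/em 535 nm. Signals were normalized to 0.29 uM artemisinin and DMSO wells, then corrected using vehicle-only plates flanking each stack. Parasite growth ran 72 h in erythrocytes before lysis.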

[3] = qHTS for differential inhibitors of proliferation of Plasmodium falciparum line HB3 (AID 1886); settings: Potency: Plasmodium falciparum HB3 proliferation inhibition;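 note: parasites grown with compound for 72 h before SYBR Green readout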; note: potency is the fitted concentration of half-maximal effect
[4] = qHTS Assay for Modulators of Human Peripheral Myelin Protein 22 (PMP22) Expression/Activity (AID 1967; active = well fitted curve in the direction sought with a large enough effect in the signal ratio; the % refers to the signal ratio)
How it was run: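 Luminescence ratio of Pmp22 promoter-driven green luciferase to EF-alpha-driven red luciferase, in engineered mouse MSC80 Schwann cells, served as read-out. Compounds were incubated 24h; untreated cells defined 0% Activity; curves were classified by r2, magnitude and activity.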

[5] = target: Ferritin light chain (Equus caballus) (UniProt P02791); assay: qHTS Validation Assay for Identification of Novel General Anesthetics (AID 2323); note: series mostly up to about 77 µM
How it was run: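 Fluorescence at 535 nm (excitation 380 nm) reported loss of 1-AMA binding to horse-spleen apoferritin (10 uM) in PBS with 50% saturated 1-aminoanthracene, after 10 min room-temperature incubation with compound; values from Hill fits of normalized response.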

[6] = target: ATP-dependent DNA helicase Q1 (Homo sapiens) (UniProt P46063); assay: qHTS Validation Assay for Inhibitors of RecQ-Like Dna Helicase 1 (RECQ1) (AID 2353); note: potency is the fitted concentration of half-maximal effect
How it was run: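 50 nM RECQ1T1 preincubated 15 min with compound in Tris pH 8.0 buffer with MgCl2, DTT, Tween-20 and 2.5 ug/ml poly(dI-dC); started with 200 nM TAMRA/BHQ-2 forked duplex and 2 mM ATP. Unwinding read as fluorescence (525/598 nm), two reads 2 h apart.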

[7] = target: RecQ-like DNA helicase BLM (Homo sapiens) (UniProt P54132); assay: qHTS Validation Assay for Inhibitors of Bloom's syndrome helicase (BLM) (AID 2364); note: potency is the fitted concentration of half-maximal effect
How it was run: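 Forked 20-bp duplex substrate (200 nM, TAMRA/BHQ-2) plus 2 mM ATP added after 15 min compound preincubation with 50 nM enzyme, pH 8.0, poly(dI-dC) 2.5 ug/ml. Strand separation followed by fluorescence (525/598 nm) over 2 h, normalized to enzyme-free and DMSO controls.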

[8] = qHTS for differential inhibitors of proliferation of Plasmodium falciparum line W2 (AID 1883); settings: Potency: Plasmodium falciparum W2 proliferation inhibition;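 note: parasites grown with compound for 72 h before lysis and staining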; note: potency is the fitted concentration of half-maximal effect

ATP-dependent DNA helicase Q1 (Homo sapiens), sequence (P46063 whole entry, looked up): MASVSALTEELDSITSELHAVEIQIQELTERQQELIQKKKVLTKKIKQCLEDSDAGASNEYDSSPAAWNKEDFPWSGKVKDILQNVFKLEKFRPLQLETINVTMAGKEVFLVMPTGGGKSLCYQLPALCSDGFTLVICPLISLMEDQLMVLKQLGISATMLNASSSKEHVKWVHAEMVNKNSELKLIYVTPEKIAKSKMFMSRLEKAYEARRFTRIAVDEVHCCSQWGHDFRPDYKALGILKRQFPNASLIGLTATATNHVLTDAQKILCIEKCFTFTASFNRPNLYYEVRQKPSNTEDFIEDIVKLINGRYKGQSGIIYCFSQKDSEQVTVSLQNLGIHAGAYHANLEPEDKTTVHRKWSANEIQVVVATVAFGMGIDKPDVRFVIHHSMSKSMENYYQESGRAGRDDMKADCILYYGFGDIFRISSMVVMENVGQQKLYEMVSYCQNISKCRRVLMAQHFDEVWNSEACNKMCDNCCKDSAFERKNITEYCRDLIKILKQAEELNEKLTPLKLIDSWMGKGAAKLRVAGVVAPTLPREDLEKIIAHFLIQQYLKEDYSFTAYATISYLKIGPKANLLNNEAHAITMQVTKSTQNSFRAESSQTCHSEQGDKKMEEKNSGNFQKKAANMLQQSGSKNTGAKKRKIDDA
RecQ-like DNA helicase BLM (Homo sapiens), sequence (P54132 whole entry, looked up): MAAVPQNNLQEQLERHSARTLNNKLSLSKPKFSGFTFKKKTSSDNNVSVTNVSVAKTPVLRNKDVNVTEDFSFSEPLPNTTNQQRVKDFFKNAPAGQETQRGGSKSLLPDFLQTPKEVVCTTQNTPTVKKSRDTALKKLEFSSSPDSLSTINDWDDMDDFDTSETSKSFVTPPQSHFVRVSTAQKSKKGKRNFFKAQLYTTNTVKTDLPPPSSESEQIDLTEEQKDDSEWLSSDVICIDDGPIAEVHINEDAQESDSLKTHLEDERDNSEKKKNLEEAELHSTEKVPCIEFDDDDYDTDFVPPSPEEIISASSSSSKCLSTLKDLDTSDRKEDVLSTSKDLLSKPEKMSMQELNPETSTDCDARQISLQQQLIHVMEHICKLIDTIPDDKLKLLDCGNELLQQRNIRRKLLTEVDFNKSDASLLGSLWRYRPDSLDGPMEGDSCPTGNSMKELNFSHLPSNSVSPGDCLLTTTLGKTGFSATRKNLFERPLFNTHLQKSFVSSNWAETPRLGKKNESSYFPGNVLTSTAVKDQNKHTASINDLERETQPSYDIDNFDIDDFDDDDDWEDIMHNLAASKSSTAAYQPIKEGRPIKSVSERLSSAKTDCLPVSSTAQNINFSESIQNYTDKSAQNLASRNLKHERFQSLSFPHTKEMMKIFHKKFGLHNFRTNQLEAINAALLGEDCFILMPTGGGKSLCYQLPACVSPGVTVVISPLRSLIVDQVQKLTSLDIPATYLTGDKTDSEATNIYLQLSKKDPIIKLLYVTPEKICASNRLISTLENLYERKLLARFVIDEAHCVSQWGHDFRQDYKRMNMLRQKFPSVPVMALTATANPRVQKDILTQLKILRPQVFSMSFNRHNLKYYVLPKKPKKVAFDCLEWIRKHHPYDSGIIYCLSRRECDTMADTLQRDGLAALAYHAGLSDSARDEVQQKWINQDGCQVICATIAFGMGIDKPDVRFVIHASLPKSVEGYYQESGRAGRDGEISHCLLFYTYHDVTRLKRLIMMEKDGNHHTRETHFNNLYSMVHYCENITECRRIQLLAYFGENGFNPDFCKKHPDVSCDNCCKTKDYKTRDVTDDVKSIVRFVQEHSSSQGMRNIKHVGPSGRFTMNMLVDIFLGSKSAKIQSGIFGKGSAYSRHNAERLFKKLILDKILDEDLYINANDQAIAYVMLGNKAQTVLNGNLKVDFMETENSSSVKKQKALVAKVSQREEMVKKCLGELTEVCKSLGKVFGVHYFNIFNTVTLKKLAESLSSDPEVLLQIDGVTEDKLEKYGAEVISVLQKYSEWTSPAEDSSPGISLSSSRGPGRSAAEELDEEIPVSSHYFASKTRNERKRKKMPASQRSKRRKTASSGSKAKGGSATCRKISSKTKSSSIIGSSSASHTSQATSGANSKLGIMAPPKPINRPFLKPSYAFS
Ferritin light chain (Equus caballus), sequence (P02791 2-175 limits assumed): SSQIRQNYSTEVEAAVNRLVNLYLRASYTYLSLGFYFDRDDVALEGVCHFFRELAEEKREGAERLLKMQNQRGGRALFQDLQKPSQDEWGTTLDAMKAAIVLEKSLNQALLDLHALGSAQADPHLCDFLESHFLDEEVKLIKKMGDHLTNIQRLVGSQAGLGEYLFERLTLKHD

| SMILES | Potency [1] | Potency [2] | Potency [3] | outcome [4] | outcome [5] | Potency [6] | Potency [7] | Potency [8] |
| --- | --- | --- | --- | --- | --- | --- | --- | --- |
| CN1CCc2cccc(Cl)c2CC1 | inactive | inactive | inactive | inactive | inactive | inactive | inactive | – |
| C=CCN1C[C@@H](C)N([C@H](c2ccc(C(=O)N(CC)CC)cc2)c2cccc(OC)c2)C[C@@H]1C | 7.08 µM (active) | 8.91 µM (active) | 4.47 µM (active) | – | – | inactive | – | 3.16 µM (active) |
| CC(C)(C)c1o[nH]c(=O)c1CC(N)C(=O)O (configuration not stated) | inactive | inactive | inactive | inactive | inactive | – | – | – |
| CN1C2CCC1CC(OC(c1ccccc1)c1ccc(Cl)cc1)C2 (configuration not stated) | 7.94 µM (active) | 8.91 µM (active) | 2.24 µM (active) | – | inactive | – | inactive | 1.12 µM (active) |
| CCCN1CCCC2Cc3[nH]ncc3CC21 (configuration not stated) | inactive | inactive | inactive | inactive | inactive | inactive | – | – |
| CC(N)c1cccc(Cl)c1Cl (configuration not stated) | inactive | – | inactive | inactive | – | – | inactive | 8.91 µM (active) |
| COc1ccc2[nH]c3c(c2c1)CCNC3 | inactive | inactive | inactive | – | inactive | – | inactive | – |
| N[C@@H](CCl)C(=O)O | inactive | inactive | inactive | – | inactive | – | – | – |
| C[N+]1(C)CCC(OC(=O)C(c2ccccc2)c2ccccc2)CC1 | 7.08 µM (active) | – | 7.94 µM (active) | – | inactive | inactive | – | 3.98 µM (active) |
| NC(=O)c1cc(N2CC2)c([N+](=O)[O-])cc1[N+](=O)[O-] | inactive | inactive | inactive | – | inactive | – | – | – |
| C[N+](C)(C)CC#CCN1CCCC1=O | inactive | inactive | inactive | – | inactive | inactive | inactive | – |
| C[N+]1(C)CCOC(O)(c2ccc(-c3ccc(C4(O)C[N+](C)(C)CCO4)cc3)cc2)C1 (configuration not stated) | inactive | inactive | – | inactive | inactive | – | inactive | – |
| COc1ccc2c(c1OC)C(=O)OC2C1c2cc3c(cc2CCN1C)OCO3 (configuration not stated) | inactive | inactive | inactive | – | inactive | inactive | – | – |
| NCC(O)c1cc(O)c(O)cc1F (configuration not stated) | inactive | inactive | inactive | – | inactive | – | – | – |
| Nc1ccc(CCN2CCN(c3cccc(C(F)(F)F)c3)CC2)cc1 | – | inactive | inactive | – | inactive | inactive | – | 10 µM (active) |
| CNC(=O)OCC[N+](C)(C)C | – | inactive | inactive | – | inactive | inactive | inactive | inactive |
| CN(N=O)c1ccc(O)c(O)c1 | inactive | inactive | – | – | – | 1.12 µM (active) | 6.31 µM (active) | – |
| COc1ccc(OC)c(C(O)C(C)N)c1 (configuration not stated) | inactive | inactive | inactive | – | inactive | inactive | – | – |
| COc1ccc2c(c1)C13CCCCC1C(C2)N(C)CC3 (configuration not stated) | inactive | – | – | – | inactive | inactive | inactive | 0.891 µM (active) |
| CN(C(=O)Cc1ccc(Cl)c(Cl)c1)C(CN1CCCC1)c1cccc(OCC(=O)O)c1 (configuration not stated) | – | inactive | inactive | – | inactive | inactive | inactive | 14.1 µM (active) |
| CCCn1c(=O)c2[nH]c(C3CCCC3)nc2n(CCCOC(=O)c2ccc(S(=O)(=O)F)cc2)c1=O | inactive | – | – | – | – | inactive | – | 11.2 µM (active) |
| NC(N)=NOCC[C@H](N)C(=O)O | inactive | inactive | inactive | – | inactive | inactive | – | – |
| NCCc1c[nH]c2ccc(C(N)=O)cc12 | inactive | inactive | inactive | inactive | inactive | – | inactive | – |
| C[N+]1(C)CCN(c2ccccc2)CC1 | inactive | inactive | inactive | – | inactive | inactive | – | – |
